Hits are enriched below; roughly 3.5% of the tested compounds scored in any of these assays.
Mtb FBA inh = Mtb FBA enzyme inhibitors, primary screen, biochemical, fluorescence, strain H37Rv; purified M. tuberculosis FBA, fluorescence read-out; inhibition, % at 1 µM; 360,000 tested, 2.3% active; Fructose-bisphosphate aldolase (Mycobacterium tuberculosis (strain ATCC 25618 / H37Rv)), …; in the data active means inhibition above about 27%;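 further: 0% = vehicle and 100% = reference inhibitor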
Target sequence (P9WQA3 whole entry, looked up): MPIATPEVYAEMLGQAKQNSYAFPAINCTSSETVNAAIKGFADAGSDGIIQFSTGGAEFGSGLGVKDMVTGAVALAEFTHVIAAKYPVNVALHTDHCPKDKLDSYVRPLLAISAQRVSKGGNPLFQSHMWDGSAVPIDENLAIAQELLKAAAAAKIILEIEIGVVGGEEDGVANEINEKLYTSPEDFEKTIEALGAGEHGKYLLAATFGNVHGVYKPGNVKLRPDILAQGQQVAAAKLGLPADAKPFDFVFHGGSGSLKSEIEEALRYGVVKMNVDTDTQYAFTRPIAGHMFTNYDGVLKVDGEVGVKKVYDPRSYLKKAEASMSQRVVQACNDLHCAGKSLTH
Rv3671c inh = Rv3671c serine protease inhibitors, primary screen, biochemical, fluorescence polarization, M. tuberculosis H37Rv; P9WHR9; inhibition, % at 5.96 µM; 320,000 tested, 0.048% active; in the data active means inhibition above about 38%;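 further: extracellular domain of Rv3671c used as enzyme; 0% = enzyme with DMSO and 100% = no enzyme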
UGM FP inh = M. tuberculosis UGM enzyme inhibitors, primary screen, biochemical, fluorescence polarization, single point. UDP-galactopyranose mutase (Mycobacterium tuberculosis (strain ATCC 25618 / H37Rv)), …. purified UGM, fluorescence polarization probe displacement. inhibition, % at 10 µM. 320,000 tested, 0.06% active. AID 504406, 2011; in the data active means inhibition above about 10%, passing the limit was not always enough
GDH-TPI counter = GDH-TPI coupling enzyme inhibitors, primary screen, artefact control for M. tuberculosis FBA inhibitor project, biochemical, absorbance, full deck. GDH-TPI coupled enzyme counterscreen, NADH absorbance. 360,000 tested, 1.2% active. inhibition, % at 4.8 µM; in the data active means inhibition above about 30%;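 further: 0% = DMSO wells and 100% = wells lacking the enzyme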
Mtb hypoxia rep = PubChem AID 1159583; fluorescence inhibition, % (concentration not given with the values); M. tuberculosis hypoxia-regulated fluorescent reporter, fluorescence; 300,000 tested, 0.1% active; in the data active means fluorescence inhibition mostly above about 23%, no sharp cut-off; inactive means mostly below about 17%
FadD28 binding = inhibitors of FadD28 bisubstrate probe binding, primary screen, biochemical, fluorescence polarization, single point; AID 588549, 2011; inhibition, % at 12.5 µM; 360,000 tested, 0.22% active; in the data active means inhibition above about 8.5%, passing the limit was not always enough
* hit, by the source's call; x = no result given; + = active, no number.

SMILES | Mtb FBA inh | Rv3671c inh | UGM FP inh | GDH-TPI counter | Mtb hypoxia rep | FadD28 binding
COc1ccc(CCn2c(N)c(C#N)c3nc4ccccc4nc32)cc1OC | 16 | -66 | 0 | 10 | x | 0
Cc1oc2cc(OCC(=O)O)ccc2c(=O)c1Oc1ccccc1 | 1 | 4 | -2 | 4 | 16 | -4
Cc1ccn2c(C(=O)NN=Cc3ccccc3[N+](=O)[O-])c(C)nc2c1 | x | x | x | x | 8 | x
O=[N+]([O-])c1ccccc1C=NNC1=NCCCCC1 | x | x | x | x | -3 | x
N#Cc1nc(-c2ccccc2F)oc1NC1CCCCC1 | 175* | -4 | 1 | 0 | x | -2
COc1ccc(/C=N/NC(=O)c2nc(-c3ccccc3)n(-c3ccccc3)n2)cc1OC | 2 | -1 | 1 | 37* | x | 0
CS(=O)(=O)Nc1ccc(C2=NN(S(C)(=O)=O)C(c3ccccc3)C2)cc1 (stereo not given) | 132* | 6 | 1 | 25 | 4 | -1
CCc1cc2c3c(c(=O)oc2cc1OC(C)C(=O)O)CCCC3 (stereo not given) | 159* | -1 | 2 | 16 | -11 | -7
C(/C=C/c1ccco1)=N/N1CCN(c2ccccc2)CC1 | -3 | -12 | -1 | 47* | x | -4
O=C(CN1c2ccccc2Sc2ccccc21)NN=Cc1ccc([N+](=O)[O-])cc1 | x | x | x | x | 9 | x
Cc1cc(=O)[nH]c(NN=Cc2sccc2C)n1 | x | x | x | x | 14 | x
CN(C)c1ccc(CNC(=O)C2(C)Cc3c(-c4ccccc4)ccnc3O2)cc1 (stereo not given) | -3 | x | x | -7 | x | -4
CC(=O)c1cccc(NC(=O)CCCOc2ccc(C)cc2)c1 | 1 | 0 | 5 | 3 | + | -3
COc1ccc(/C=N/NC(=O)c2cccc(NC(=O)c3ccccc3Cl)c2)c(OC)c1 | 2 | -25 | 1 | 31* | x | -2
CCC1=C(OC(=O)N(CC)CC)N2C(=O)OC(=NCc3ccccc3)[C@]2(C)C2C1=CCC1C(=O)N(c3ccccc3)C(=O)C12 (stereo not given in full) | x | x | x | x | 1 | x
CCOc1ccc(OCCCC(=O)N(C)CC(=O)Nc2ccccc2Br)cc1 | -2 | -1 | 2 | -1 | 20 | -3
CCN(CCC#N)c1ccc(C=NNc2nc(C)cc(=O)[nH]2)c(C)c1 | x | x | x | x | 0 | x
O=C1CS/C(=N/N=C/c2ccco2)N1Cc1ccc(F)cc1 | -1 | 10 | 2 | 38* | x | -3
c1ccc(CC2CNCCN2CCc2cccc3ccccc23)cc1 (stereo not given) | x | x | x | x | 13 | x
CC(NC(=O)c1cc2c(=O)n3ccccc3nc2n(CC2CCCO2)c1=N)c1ccccc1 (stereo not given) | + | -12 | 2 | 18 | -16 | 0
CC(C)(C)c1nnc(N/N=C/c2cc(Br)ccc2O)n(N)c1=O | -1 | 6 | 0 | 33* | x | -3
COc1ccccc1Nc1nc(NCCCN(C)C)nc(N)c1[N+](=O)[O-] | 0 | 3 | -5 | 38* | 15 | -3
O=C(O)CCN1C(=O)c2ccc(NC(=O)c3ccco3)cc2C1=O | 10 | 0 | -2 | 4 | 4 | -3
CC(C)(C)OC(=O)C(Cc1ccccc1)NC(=O)c1nc[nH]c1C(=O)NC(Cc1ccccc1)C(=O)OC(C)(C)C (stereo not given) | x | x | x | x | 2 | x
COc1cc(/C=N/NC(=S)NCCc2ccccc2)cc(OC)c1OC | 1 | x | -4 | 41* | x | 1
SMILES | Mtb FBA inh | Rv3671c inh | UGM FP inh | GDH-TPI counter | Mtb hypoxia rep | FadD28 binding
CC(/C=C/c1ccccc1F)=NNC(=O)c1ccccc1 | x | x | x | x | 1 | x
COc1ccc2cc(C(=O)C3CCCN(C(=O)Cc4c(C)noc4C)C3)ccc2c1 (stereo not given) | 182* | 6 | -1 | 13 | 4 | -3
O=[N+]([O-])c1cc([N+](=O)[O-])c(N2CCOCC2)cc1NCc1ccccc1 | -4 | -11 | -1 | 31* | 5 | -2
COc1cc2sc3cc(NCCCN4CCOCC4)ccc3c(=O)c2cc1OC | 34* | -11 | 1 | 24 | 11 | -21
COc1cc(-c2ccc(Nc3ccccc3C(=O)O)c(OC)c2)ccc1Nc1ccccc1C(=O)O | 1 | x | x | 30 | 0 | 78*
COc1cccc(Oc2c(C)oc3c(CN4CCOCC4)c(O)ccc3c2=O)c1 | 142* | x | x | 23 | 2 | -2
CCN1C(=O)CSc2ccc(C(=O)NCc3ccccc3OC)cc21 | 2 | -5 | 1 | 10 | -1 | -1
CCCCNC(=O)CCC(=O)Nc1ccc2nc(N3CCN(C)CC3)cc(C)c2c1 | 23 | -5 | 9 | 3 | -11 | 1
COc1ccc(C(C)=NNC(=O)CNC(=O)/C=C/c2ccccc2OC)cc1 | x | x | x | x | 11 | x
COc1ccc(/C=N/n2c(=O)[nH]c3c([nH]c4ccc(F)cc43)c2=O)cc1CN1CCCCC1 | 82* | 0 | 1 | 26 | x | -1
CC(C)=CCn1c2ccc(NC(=O)Nc3ccc(N(C)C)cc3)cc2c(=O)n1C | 3 | x | x | 4 | x | -2
Cc1ccc(C(=O)Nc2cc(=O)n(C)c(=O)n2C)o1 | -3 | -2 | -1 | 33* | -4 | -1
Nc1c(C(=O)c2ccccc2)oc2ccc([N+](=O)[O-])cc12 | 3 | -1 | -2 | 34* | -4 | -1
O=C(/C=C/c1ccc2c(c1)OCO2)c1c(O)n(CCc2ccccc2)c(=O)[nH]c1=O | 2 | -3 | 26* | -5 | 10 | -1
CCOC(=O)C(=NNc1ccc(Cl)cc1)c1csc(Nc2ccccc2)n1 | x | x | x | x | 3 | x
Cc1ccn2c(NC3CCCCC3)c(-c3cccc(SC4CCCCC4)c3)nc2c1 | 21 | -3 | 3 | 2 | x | -6
NC(COc1ncn(-c2ccccc2)n1)=NS(=O)(=O)c1ccc(Cl)cc1Cl | x | x | x | x | 6 | x
COc1ccc(-c2cc(C(=O)NCCc3ccc(S(N)(=O)=O)cc3)c3ccccc3n2)cc1 | 67* | -28 | 2 | 13 | 10 | -5
Oc1ccccc1/C=N/Nc1nc2ccccc2o1 | 9 | 20 | 2 | 51* | x | 0
CCC(CC)COC(=O)C1=C(C)NC(=O)NC1c1ccc(N(C)C)cc1 (stereo not given) | 184* | 5 | -1 | -2 | 10 | 0
Cc1ccc(C2N=C(N)Nc3nc4ccccc4n32)cc1 (stereo not given) | 2 | 5 | 4 | -1 | 13 | -1
CCC(C)C(NC(=O)C1CCN(C(=O)C(NS(=O)(=O)c2ccc(C)cc2)C(C)C)CC1)C(=O)O (stereo not given) | x | x | x | x | 9 | x
O=C(NCc1ccco1)c1c(F)c(F)c(F)c(C(=O)NCc2ccco2)c1F | 1 | -2 | -2 | 2 | 12 | 0
CC(=O)OCC1OC(c2ccccc2)C(OC(C)=O)C(OC(C)=O)C1OC(C)=O (stereo not given) | 0 | -18 | 0 | -4 | 6 | 0
O=C1C2CC3CCC2(O3)C2OCCCN12 (stereo not given) | x | x | x | x | 13 | x
CCC(=Nc1ccccc1O)C1=C(O)CC(c2ccccc2)CC1=O (stereo not given) | 2 | -13 | -2 | 1 | 70* | 0
COc1ccccc1-c1coc2c(CN3CCCC(C)C3)c(O)ccc2c1=O (stereo not given) | + | -13 | 1 | 9 | -5 | -4
Nc1cccc(-c2cn3cccnc3n2)c1 | 6 | 6 | 2 | 7 | -5 | 0

Assay outcomes: PubChem, several laboratories
